An excerpt weighted towards active compounds, which were near 5.9% of everything screened.
HepG2 viability: qHTS for Inhibitors of TGF-b: Cytotox Counterscreen. HepG2 CAGA-GFP viability, ATP luminescence, 18 h. actives 0.76% (n = 410,000). Potency, µM (titrated, usually from 46.1 µM), actives largely listed as cytotoxic
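HepG2 CAGA-GFP cells (1000/well, DMEM with 1% FBS) received compound, then TGF-beta at 500 pg/mL final, and were incubated 18 hours at 37 degrees C. Viability was read by CellTiter-Glo luminescence. Media-only wells were set as complete cell-killing and DMSO as no toxicity.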
TGFb SMAD3 inh: qHTS for Inhibitors of TGF-b. HepG2 CAGA-GFP TGF-b/SMAD3 reporter, GFP fluorescence, 18 h; TGF-beta stimulated, 500 pg/mL final. Potency, µM (doses to about 46.1 µM), most hits filed as inhibitors. actives 1.2% (n = 410,000); also: nearly all actives have a fitted effect of over 65% in size
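Cell-based qHTS in HEPG2 carrying a CAGA-GFP Smad reporter; compounds added before 500 pg/mL final TGF-beta, 18 h incubation at 37 degrees C, GFP fluorescence quantified per cell by imaging cytometry.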
S2 tox: Viability Counterscreen for Primary qHTS for Inhibitors of ATXN expression | S2 cells (HEK-293 line with an ATXN2-luciferase reporter) viability, CellTiter-Fluor protease fluorescence, 24 h | Potency, µM (doses to about 56.7 µM), hits mostly cytotoxic | actives 0.49% (n = 400,000); also: nearly all actives have a fitted effect of over 40% in size
KB-3-1 tox: qHTS assay for MDR1-selective chemotherapeutics: Primary screen using the parental adenocarcinoma cell KB-3-1. Potency, µM (series often up to 46.1 µM), actives largely listed as cytotoxic. AID 1347075, 2019. KB-3-1 viability, CellTiter-Glo ATP luminescence, 72 h. actives 1.4% (n = 400,000); also: nearly all actives have a fitted effect of over 60% in size
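Multi-concentration cytotoxicity screen in KB-3-1 cells grown in DMEM lacking phenol red with 10% FBS. After 72 h at 37 °C with compound, ATP-dependent luminescence was recorded.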
KB-V1 cytotox: qHTS assay for MDR1-selective chemotherapeutics: Primary screen using the drug-selected MDR subline cells KB-V1. KB-V1 MDR cells viability, CellTiter-Glo, 72 h. Potency, µM (doses to about 46.1 µM), actives largely listed as cytotoxic. actives 3.4% (n = 400,000); also: nearly all actives have a fitted effect of over 60% in size
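Potencies derive from concentration-effect curves fitted to normalized luminescence (CellTiter-Glo) of KB-V1 cells treated for 72 h at 37 degrees C in phenol-red-free DMEM containing 10% FBS.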
ATXN2 expr inh: Primary qHTS for Inhibitors of ATXN expression. actives 0.72% (n = 360,000). Potency, µM (series often up to 57 µM), hits mostly inhibitors. HEK-293 ATXN2-luciferase reporter, luminescence, 24 h; also: nearly all actives have a fitted effect of over 55% in size
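qHTS (up to 57 uM final) was run with 24 h compound exposure of reporter cells at 37 °C. Each well was multiplexed: SteadyGlo luminescence measured ATXN2-luciferase expression after a fluorogenic Gly-Phe-AFC viability readout (25 uM final).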
Hits are given with their value; – = inactive; ? = inconclusive; · = not tested or not shown; ! = not confirmed by another sample; [ ] = remark or other dose. Calls follow the shape of the dose curve; as a rule, active = well fitted curve in the direction sought with a large enough effect; inconclusive = small, poorly fitted or top-dose-only effect, or another doubt; inactive = no such curve, though single readings can be large; an effect the other way counts as inactive or inconclusive.

SMILES	HepG2 viability	TGFb SMAD3 inh	S2 tox	KB-3-1 tox	KB-V1 cytotox	ATXN2 expr inh
ClCC1=Nc2ccccc2Cc2ccccc21	–	–	–	–	–	–
Cc1ccc(S(=O)(=O)N2CCCCC2CCNC(=O)C(=O)Nc2ccccc2F)cc1 (stereo not drawn)	–	–	–	7.31µM	5.8µM	–
O=c1cc(-c2ccccc2)[nH]c2ccc(F)cc12	–	?	–	1.16µM	?	–
Cc1ccc(S(=O)(=O)NC2=C(N3CCN(Cc4ccccc4)CC3)C(=O)c3ccccc3C2=O)cc1	–	–	–	–	–	–
COC(=O)c1c(NC(=O)c2cc3nc(-c4ccc(Br)cc4)cc(C(F)(F)F)n3n2)sc2c1CCCC2	–	–	·	–	–	·
CCOc1ccc(Nc2c3ccccc3nc3ccccc23)cc1	–	?	?	5.2µM	?	11µM
N#C/C(=C\c1ccc(N2CCOCC2)cc1)c1ccccc1	–	–	–	–	–	–
NCCc1nc2cccnc2n1-c1ccccc1	–	–	–	–	–	–
CCOc1ccc2c3c(c(=O)oc2c1OCC)CCCC3	–	–	?	–	7.3µM	–
CCc1cc2ccc(C)cc2nc1SCC(=O)N1CCN(C(=O)c2ccco2)CC1	–	?	–	–	5.2µM	–
Cc1ccccc1NC(=O)CSc1cn(CC(=O)N2CCCC2)c2ccccc12	–	–	–	–	–	–
Oc1c(I)cc(Cl)c2cccnc12	–	15.8µM	?	–	?	31.6µM!
COC(=O)[C@@]1(Cc2ccc(OC)cc2)[C@@H]2C(=CC(=O)[C@H]2CC(=O)C(=O)N(C)C)CN1C(=O)c1ccccc1	–	?	?	16.4µM	?	?
CCOc1c(N2CCOCC2)cnn(C)c1=O	·	·	–	·	·	–
CC(=O)OC[C@H]1O[C@@H](OC(C)=O)[C@H](OC(C)=O)[C@@H]1OC(C)=O	·	·	–	·	·	–
Nc1nnc2c(n1)[nH]c1ccccc12	–	–	–	–	?	–
CC1(C)Cc2ccccc2-c2nnc(SCc3ccccc3)n21	–	–	–	–	–	–
CCCc1cnc2c(c1SCC(=O)Nc1ccccc1OCC)c(=O)n(C)c(=O)n2C	–	–	–	–	–	–
CN(C)c1ccc(-c2ccc(C3C4C=CCCC4(C)C(=O)N3Cc3ccccc3)c(F)c2)cc1 (stereo not drawn)	–	–	·	·	·	·
COc1cc(OC)cc(-c2ccc3ncc4ccc(=O)n(-c5ccc(N6CCNCC6)c(C(F)(F)F)c5)c4c3c2)c1	·	·	·	·	·	19µM
COC(=O)c1[nH]c2c(c1C)C(=O)CC(c1cccs1)C2 (stereo not drawn)	–	?	–	?	2.1µM	–
COc1ccccc1NC(=S)N(Cc1ccco1)Cc1cc2cc(C)c(C)cc2[nH]c1=O	–	–	?	?	2.59µM	–
COc1ccc(CN2CCCC(C(=O)N3CCc4ccccc4C3)C2)cc1OC (stereo not drawn)	–	–	–	–	–	–
COc1cccc(N2CCN(C(=O)c3ccc(CS(=O)c4ccccc4Cl)o3)CC2)c1 (stereo not drawn)	–	11µM	–	0.0082µM	–	–
CCn1cc(C(=O)NCc2ccco2)c(=O)c2cc(S(=O)(=O)N3CCCCCC3)ccc21	–	–	–	21µM	–	–
SMILES	HepG2 viability	TGFb SMAD3 inh	S2 tox	KB-3-1 tox	KB-V1 cytotox	ATXN2 expr inh
CCc1cccc(C)c1Nc1c(-c2ccc(SC)cc2)nc2sccn12	–	20µM	·	·	·	·
COC(=O)/C=C/c1ccc2c(c1)S(=O)(=O)N(C1CCCC1)[C@H]2CC(=O)OC	–	?	·	–	?	·
CCCS(=O)(=O)NCCc1sc2nc(-c3ccc(F)cc3)nn2c1C	–	–	·	·	·	·
CN1CCN(C(=S)SCC(=O)Nc2nc(-c3ccccc3)c(-c3ccccc3)o2)CC1	–	?	?	?	20.6µM	–
Cc1nc(-c2ccc(S(=O)(=O)N(C)Cc3ccccc3)cc2)co1	–	–	–	–	–	?
C=Cc1ccc(CN2C(=O)N(c3cccc(Cl)c3)S(=O)(=O)c3ccccc32)cc1	–	–	–	–	–	–
Cc1ccc(Cl)cc1NCc1nnc2n1CCCCC2	–	–	–	–	–	–
CCOc1ccc(OCC(=O)c2c(O)c3ccccc3oc2=O)cc1	–	–	–	–	?	–
CCN(c1cccc(C)c1)S(=O)(=O)c1nnc(NC(=O)c2cccs2)s1	–	–	·	·	·	·
CN(C)S(=O)(=O)c1cccc(C(=O)Nc2ccccc2Cl)c1	–	–	–	–	16µM	–
Cc1ccc(NS(=O)(=O)c2ccc3nc(-c4ccccc4)[nH]c3c2)cc1Cl	16µM	?	?	?	–	?
COc1cccc2cc(-c3nnc(SCC(=O)Nc4ccc(NC(C)=O)cc4)n3C)oc12	–	–	–	?	–	–
O=C(CC(=O)c1ccccc1)Nc1ccccn1	–	–	–	–	–	–

Compound activity from PubChem.
